The values that follow come from PubChem BioAssay AID853 (Columbia University Molecular Screening Center, 2007).

As usually defined, the inhibition is the change of the read-out against control, counted positive when it falls.

Among all 47,000 compounds or so, about 200 (0.43%) were called active. Inconclusive results (about 1%) are left out. The sample holds actives, similar compounds and a random draw of the others, so the mix is not that of the screen.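 Rule for the calls: active = inhibition of aggregate fluorescence above about 70%, also judged a hit by eye on the cell image (limit read from the data, passing the limit was not always enough); inconclusive = no rule stated for this call; inactive = not judged a hit on image review.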

The nature of the test: removal of polyQ htt aggregates in HeLa – imaging, HeLa Exon1htt(103Q)mCFP, confocal imaging, primary screen (AID 853).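 Note: cells exposed to compound for three days before fixation.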 Particulars: aggregate imaging, at 1.5 µM; fraction fluorescence in grains: measured here: aggregate grain fluorescence fraction, stronger effect = lower value; inhibition: stronger effect = higher value, zero = plate's median compound well.
`Cc1ccccc1NC(=O)c1ccccc1NS(=O)(=O)c1cccc2cccnc12`: the fraction fluorescence in grains is 11.2 and the inhibition is 46.2% (inactive).

In the case of `COc1ccc(NC(=O)COC(=O)Cn2c(C)nc3ccccc32)cc1OC`, the fraction fluorescence in grains is 48.2 and the inhibition was -28% (inactive).

On to `Cc1ccc(C(=O)N/C(=C/C=C/c2ccccc2)C(=O)NCc2ccco2)cc1`, for which the fraction fluorescence in grains is 45.3 and the inhibition was -47.5% (inactive).

In the case of `O=C(Nc1cccc(NC(=O)c2ccco2)c1)c1cnccn1`, the fraction fluorescence in grains was 17.1 and the inhibition was 4% (inactive).

As to `O=C(c1ccc2c(c1)OCO2)N1CCOCC1`, the fraction fluorescence in grains is 22 and the inhibition is -3.2% (inactive).

Take `O=C(Oc1ccc([N+](=O)[O-])cc1)c1ccc2ccccc2n1`: the fraction fluorescence in grains came to 23.8 and the inhibition was 33% (inactive).

Consider `Cc1nc(NC2=NC(C(=O)Nc3ccc(Cl)cc3)CC(=O)N2)nc2ccccc12` (centres undefined), for which the fraction fluorescence in grains was 22.8 and the inhibition was 22.1% (inactive).

Regarding `Cn1cnc2c1c(=O)n(Cc1c(Cl)cccc1Cl)c(=O)n2C`, the fraction fluorescence in grains is 24.1 and the inhibition was -22.3% (inactive).

For the compound `O=c1[nH]c(=O)n(Cc2ccco2)c2c1C(C(F)(F)F)(C(F)(F)F)N=C(c1ccco1)N2`, the fraction fluorescence in grains was found to be 27 and the inhibition was 36.4% (inactive).

Consider `COc1ccc(C(C#N)Nc2ccccc2C)cc1` (centres undefined), for which the fraction fluorescence in grains is 18 and the inhibition is 57.1% (inactive).

In the case of `CCN(CC)c1ccc(NC(=O)c2ccc(Cl)nc2)cc1`, the fraction fluorescence in grains was 60.1 and the inhibition is -95.5% (inactive).

Regarding `CCN(CC)CCN1C(=O)C(=O)/C(=C(/O)c2cnn(-c3ccccc3)c2C)C1c1cccs1` (centres undefined), the fraction fluorescence in grains was 54.5 and the inhibition is -25.7% (inactive).

Consider `COc1ccc(N(CC(=O)NC2CCCCC2)C(=O)CNC(=O)c2ccco2)c(OC)c1`, for which the fraction fluorescence in grains came out at 22.1 and the inhibition was -26.1% (inactive).

On to `Cc1ccc(C2C(C#N)C(C#N)N3CCCN23)cc1` (centres undefined), for which the fraction fluorescence in grains amounted to 23.7 and the inhibition is 40.7% (inactive).

For the compound `CC(C)c1ccc(NC(=O)CCN2C(=O)c3ccc([N+](=O)[O-])cc3C2=O)cc1`, the fraction fluorescence in grains came to 13.6 and the inhibition was 55% (inactive).

For `CCc1c(O)cc2n(c1=O)-c1ccccc1C2(C)C`, the fraction fluorescence in grains amounted to 27.7 and the inhibition is -37.8% (inactive).

With `N=c1c2c(-c3ccccc3)c(-c3ccccc3)oc2ncn1Cc1ccco1`, the fraction fluorescence in grains stood at 39.1 and the inhibition was -27.2% (inactive).
